Bioassay records: PubChem, several laboratories
Hck-Nef inh: human Hck-Nef kinase inhibition. AID 463187. 220,000 compounds, 0.68% hits. Recombinant Hck-YEEI plus Nef, Z-Lyte FRET kinase assay. P08631. inhibition, % at 20 µM;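 active = Hck-Nef kinase inhibition above about 50%, limit read from the data; inactive = inhibition below that limit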;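 also: 0% = DMSO with Hck plus Nef and 100% = Hck alone without Nef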
14-3-3 Bad PPI: disrupts binding of bovine 14-3-3 zeta to phospho-Bad peptide; TR-FRET 14-3-3zeta/Dy647-pBad peptide displacement, 1 h; inhibition, % at 21.7 µM; 220,000 compounds, 0.71% hits;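 active = inhibition above about 70%, limit read from the data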;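 also: 0% = full 14-3-3 plus peptide FRET controls and 100% = background without 14-3-3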
Mcl1 Noxa PPI: disrupts binding of human Mcl-1 to Noxa peptide; Q07820; TR-FRET Mcl-1/Noxa peptide binding, 2 h; inhibition, % at 21.7 µM; 220,000 compounds, 1.5% hits;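 active = compounds that cut the protein-peptide binding signal by more than 50% relative to plate controls in a single-dose test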;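 also: His-tagged Mcl-1 with rhodamine Noxa BH3 peptide and terbium anti-His antibody; 0% = Mcl-1 plus Noxa peptide wells and 100% = peptide-only wells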
eIF4E-4G inh: inhibitors of eIF4E and eIF4G interaction in translation initiation. P63073+Q04637. TR-FRET eIF4E-eIF4GI(517-606) binding, 2 h. inhibition, % at 21.7 µM. 220,000 compounds, 0.37% hits;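 active = inhibition above about 30%, limit read from the data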;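 also: 0% = full FRET control wells and 100% = background wells lacking eIF4GI fragment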
Target sequence (P63073 whole entry, looked up, the tested form may be a part): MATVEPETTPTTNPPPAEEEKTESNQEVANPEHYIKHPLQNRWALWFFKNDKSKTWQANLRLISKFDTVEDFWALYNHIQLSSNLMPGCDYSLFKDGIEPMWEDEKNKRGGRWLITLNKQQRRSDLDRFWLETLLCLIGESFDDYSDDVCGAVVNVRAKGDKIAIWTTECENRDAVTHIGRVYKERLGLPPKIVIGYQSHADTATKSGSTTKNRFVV
Target sequence (Q04637 whole entry, looked up, the tested form may be a part): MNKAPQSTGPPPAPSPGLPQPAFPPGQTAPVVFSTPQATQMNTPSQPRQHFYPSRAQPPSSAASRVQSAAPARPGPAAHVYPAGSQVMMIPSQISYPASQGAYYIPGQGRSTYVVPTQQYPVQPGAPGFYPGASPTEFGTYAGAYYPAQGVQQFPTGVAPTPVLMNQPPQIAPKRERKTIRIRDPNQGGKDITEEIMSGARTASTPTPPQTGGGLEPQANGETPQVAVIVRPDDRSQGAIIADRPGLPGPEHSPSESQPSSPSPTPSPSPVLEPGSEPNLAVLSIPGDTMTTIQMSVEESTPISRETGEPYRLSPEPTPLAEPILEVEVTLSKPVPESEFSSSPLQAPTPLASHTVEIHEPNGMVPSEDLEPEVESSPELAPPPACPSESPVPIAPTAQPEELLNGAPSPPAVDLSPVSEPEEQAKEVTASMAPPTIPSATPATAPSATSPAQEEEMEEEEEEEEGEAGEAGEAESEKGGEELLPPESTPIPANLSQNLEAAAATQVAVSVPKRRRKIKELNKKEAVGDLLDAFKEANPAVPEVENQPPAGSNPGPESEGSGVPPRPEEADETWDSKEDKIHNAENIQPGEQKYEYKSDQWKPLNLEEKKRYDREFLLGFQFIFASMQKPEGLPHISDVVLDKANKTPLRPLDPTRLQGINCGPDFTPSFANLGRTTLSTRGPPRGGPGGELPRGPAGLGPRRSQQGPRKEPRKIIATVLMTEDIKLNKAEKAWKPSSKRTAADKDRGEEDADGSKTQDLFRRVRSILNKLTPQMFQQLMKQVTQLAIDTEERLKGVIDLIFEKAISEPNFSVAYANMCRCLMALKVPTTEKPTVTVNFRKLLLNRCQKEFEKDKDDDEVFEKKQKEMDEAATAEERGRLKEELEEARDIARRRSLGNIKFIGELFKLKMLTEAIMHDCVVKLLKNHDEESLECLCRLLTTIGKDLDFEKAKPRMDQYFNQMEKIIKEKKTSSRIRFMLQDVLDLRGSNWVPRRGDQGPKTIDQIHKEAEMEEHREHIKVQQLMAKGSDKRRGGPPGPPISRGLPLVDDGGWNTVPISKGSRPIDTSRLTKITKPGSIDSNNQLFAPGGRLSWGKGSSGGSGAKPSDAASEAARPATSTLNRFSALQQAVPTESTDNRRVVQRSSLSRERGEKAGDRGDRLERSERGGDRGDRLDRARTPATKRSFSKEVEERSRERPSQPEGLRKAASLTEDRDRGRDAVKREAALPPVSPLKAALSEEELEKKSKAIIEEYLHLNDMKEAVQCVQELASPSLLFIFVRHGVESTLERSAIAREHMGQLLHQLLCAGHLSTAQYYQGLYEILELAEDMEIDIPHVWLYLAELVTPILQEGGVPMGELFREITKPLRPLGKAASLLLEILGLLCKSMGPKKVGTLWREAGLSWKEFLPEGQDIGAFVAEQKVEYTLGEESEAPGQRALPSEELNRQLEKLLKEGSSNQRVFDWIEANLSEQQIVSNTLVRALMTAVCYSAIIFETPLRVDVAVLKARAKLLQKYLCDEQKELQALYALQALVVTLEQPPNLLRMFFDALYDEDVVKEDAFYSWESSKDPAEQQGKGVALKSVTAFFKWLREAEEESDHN
Mcl1 Bid PPI: disrupts binding of human Mcl-1 to Bid peptide | AID 1021 | inhibition, % at 21.7 µM | 220,000 compounds, 0.97% hits | Q07820 | TR-FRET Mcl-1/Bid-Dy647 peptide binding, 1536-well;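 active = compounds that cut the binding signal by more than half at the single screening dose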;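 also: His-tagged Mcl-1 with europium anti-His antibody binding Bid BH3 peptide; 0% = Mcl-1 plus peptide wells and 100% = peptide-only wells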
Mcl-1 Bim block: human Bim-Mcl-1 interaction inhibition; 190,000 compounds, 0.1% hits; Q07820; AID 1009; inhibition, % at 10 µM; Bead-based flow cytometry, Bim peptide-Mcl-1 binding; in the data active = inhibition above about 40%;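 also: 0% = no compound tracer wells and 100% = peptide blocker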
* = called active by the depositor; x = no result given; [ ] = another dose, or the depositor's remark. Compounds with a hit are over-represented: about 3.5% of the library has one in this group of screens.

SMILES	Hck-Nef inh	14-3-3 Bad PPI	Mcl1 Noxa PPI	eIF4E-4G inh	Mcl1 Bid PPI	Mcl-1 Bim block
COc1ccc(NC(=O)c2ccc(Cl)nc2)cc1S(=O)(=O)N1CCCCC1	-8.4	91.1*	18.0	-3.4	-39.6	0.0
Cc1ccc(NC(=O)NCCCN2CCOCC2)cc1	1.6	-10.8	7.2	0.3	-33.3	-5.0
CC1=NC(C)(C)Cc2cc(C)c(C)cc21	11.4	6.1	-3.4	2.3	3.3	-1.0
O=C(O)CCCN1C(=O)C2C3CC(C2C1=O)C1C(c2ccccc2)c2sc(=O)n(-c4ccccc4)c2SC31 (stereo unspecified)	10.4	-5.1	-4.3	-3.0	-39.0	0.0
CCC(C)NC(=O)c1ccc(-n2c(=S)[nH]c3ccccc3c2=O)cc1 (stereo unspecified)	14.7	-7.4	-11.2	-1.0	-30.7	3.0
O=C(N/N=C/c1cccnc1)c1cc2ccccc2o1	4.9	-8.6	-1.9	5.1	-12.5	-4.0
COc1cccc2cc(C(=O)NNC(=O)c3ccc(Br)cc3)c(=O)oc12	18.9	59.4	63.5*	14.2	28.0	1.0
COc1ccc(-c2csc(NC(=S)NC(=O)c3cccs3)n2)cc1Br	13.1	-3.8	14.7	-4.6	2.6	x
O=C(/C=C/c1cccc([N+](=O)[O-])c1)Nc1ccc(NC(=O)c2cccs2)cc1	11.5	50.6	58.5*	10.9	80.9*	1.0
COc1ccc(C(=O)NCc2nnc(SCC(=O)N3CCOCC3)o2)cc1OC	22.4	-28.2	-7.8	-0.3	-17.6	1.0
Nc1cccc(C2=Nc3cccc4cccc(c34)N2)c1	4.6	-7.9	74.1*	18.2	35.3	-3.0
CC(C)(C)N1CC(c2nc3ccccc3n2Cc2ccccc2)CC1=O (stereo unspecified)	-26.1	1.9	4.5	-2.1	5.6	-2.0
NC(N)=N/N=C/c1ccc(OCc2ccc(Cl)cc2)cc1	7.2	86.6*[fluorescence artefact?]	-3.1	8.2	-44.2	2.0
Cn1c(CC(=O)Nc2ccc(Cl)c(Cl)c2)nnc1SCC(=O)NCc1ccccc1	19.1	-10.4	-9.5	2.0	-4.4	0.0
NNC(=O)c1oc2nc(-c3ccco3)cc(-c3ccco3)c2c1N	-11.5	-6.8	61.6*	1.2	-105.0	x
CCN(CC)c1ccc2cc(C(N)=O)c(=N)oc2c1	22.3	-2.5	-56.4	0.0	-19.9	-5.0
Cc1ccc(NC2=C(Cl)C(=O)OC2OC(=O)c2ccco2)c(C)c1 (stereo unspecified)	1.3	-11.0	15.7	2.1	0.7	4.0
COc1ccc(S(=O)(=O)Nc2cc(Sc3ncn[nH]3)c(O)c3ccccc23)cc1	22.2	86.9*[fluorescence artefact?]	90.5*	46.2*[fluorescence artefact?]	45.1	0.0
O=C(/C=C/c1ccco1)Nc1cccc(C(=O)Nc2ccccc2C(=O)O)c1	15.1	23.5	57.1*	6.8	5.5	x
Cc1cccc2c3nc4ccccc4nc3n(CCCN3C(=O)c4ccccc4C3=O)c12	4.5	1.5	14.0	6.4	72.5*	3.0
CC(C)CC(NC(=O)CNC(=O)C1O[C@@H]2OC(C)(C)O[C@@H]2[C@H]2OC(C)(C)O[C@@H]12)C(=O)O (stereo partly specified)	-6.6	-5.6	4.2	3.7	1.8	-13.0
COc1ccc(OC)c(-c2csc(NC(=O)CSc3ccc(Br)cc3)n2)c1	0.8	7.0	0.8	-5.1	27.5	-5.0
CC(=O)Cc1nsc(Nc2ccc(Cl)cc2)n1	24.6	-7.8	5.4	3.0	-15.7	0.0
O=[N+]([O-])c1ccc(N/N=C/c2cn(Cc3ccc(F)cc3)c3ccccc23)nc1	7.3	38.2	56.8*	3.3	93.6*	-3.0
Cc1ccc(S(=O)(=O)N(CC(=O)N2CCC(C(N)=O)CC2)Cc2ccc(F)cc2)cc1	0.9	12.2	5.2	8.1	-1.7	0.0
SMILES	Hck-Nef inh	14-3-3 Bad PPI	Mcl1 Noxa PPI	eIF4E-4G inh	Mcl1 Bid PPI	Mcl-1 Bim block
Cc1ccc(C)c(N2CCN(c3ccc(N4C(=O)COCC4=O)cc3[N+](=O)[O-])CC2)c1	2.2	-5.0	8.7	-5.5	-5.3	-3.0
CCN(CCNC(=O)CN1CCN(Cc2ccc(Cl)cc2)C1=O)c1ccccc1	4.0	-10.5	-20.4	13.9	87.4*	0.0
COc1ccc(N2CCN(C(=O)Cn3nnc(-c4ccc(N(C)C)cc4)n3)CC2)cc1	22.8	76.7*	52.3*	-8.2	60.5*	0.0
O=C(NCc1ccc(Cl)cc1)c1ccc(CNc2c(N3CCCC3)c(=O)c2=O)cc1	21.1	-2.8	4.4	56.6*	-16.7	x
CCC1=NN2C(=N)/C(=C\c3ccc(SCc4ccco4)o3)C(=O)N=C2S1	-17.2	-1.3	63.7*	1.5	-13.7	5.0
O=S(=O)(c1ccc(Br)s1)N1CCN(c2ccccn2)CC1	1.5	85.3*	14.0	4.3	-3.2	-1.0
CCN(CC)S(=O)(=O)c1cc(F)ccc1OC	-8.7	3.2	-17.2	35.4*	-3.3	1.0
CC(=O)Oc1c(/C=C(\C#N)C(N)=O)[nH]c2ccccc12	14.7	2.7	18.8	4.6	-114.4	-15.0
CCOC(=O)c1c(OCCO)nn(-c2ccccc2)c1N	7.1	-1.5	3.6	-3.5	-10.5	0.0
NCCc1nc(-c2ccccc2)cs1	-7.0	-0.3	-3.4	-1.9	0.7	-1.0
Cc1csc2nc(CSc3nc4ccccc4o3)cn12	-6.9	1.2	51.1*	1.7	20.3	-4.0
CN(C)Cc1c(O)c(Cl)cc2c3c(c(=O)oc12)CCCC3	137.0*	4.0	-8.7	4.9	-27.7	0.0
Cc1ccc(OCC(O)CN2CCN(c3ccccn3)CC2)c(C)c1 (stereo unspecified)	22.7	7.2	50.6*	-0.4	27.4	0.0
COc1ccc2cc3c(N)c(C(=O)NCc4ccco4)sc3nc2c1	2.7	9.8	63.4*	1.4	-14.8	1.0
Cc1cccc(-c2nnc(SCC3CNC(=O)O3)n2-c2ccc(Cl)cc2)c1 (stereo unspecified)	5.9	-11.2	22.8	44.9*	-31.8	-6.0
CC(C)c1ccc(NS(=O)(=O)c2ccc(Cl)nc2)cc1	0.5	0.2	12.8	1.4	54.7*	-2.0
O=C(NCc1cn(-c2ccccc2)nc1-c1ccccc1)c1cc([N+](=O)[O-])cc([N+](=O)[O-])c1	-0.4	95.6*	-2.0	-7.1	-14.5	-4.0
O=C(Nc1ccccc1)Nc1ccc2snnc2c1	6.3	-1.1	14.8	-1.0	-7.6	-4.0
CCOC(=O)C1(Cc2cccc(OC)c2)CCCN(Cc2c(C)nn(C(C)C)c2C)C1 (stereo unspecified)	27.0	-5.2	-9.5	97.1*	-11.2	x
CSc1ccccc1C(=O)NCc1ccc(C)cc1	22.6	-5.5	-3.2	-2.9	-18.0	-1.0
Brc1ccc(CSc2nnc(-c3cccnc3)o2)cc1	51.1*	-2.9	17.3	-0.2	-28.7	0.0
C=CCOc1c(OC)cc(/C=N/Nc2cccc(C(=O)O)c2)c(Br)c1Br	4.3	4.0	87.8*	13.7	77.9*	-4.0
CCCC1=NN2C(=N)/C(=C\c3ccc(SCc4ccco4)o3)C(=O)N=C2S1	1.1	-3.4	83.6*	10.7	49.0	2.0
CCC(=O)N1CCc2cc(S(=O)(=O)CCC(=O)Nc3ccc(C)cn3)ccc21	18.4	3.7	-27.0	2.1	-6.7	-2.0
